aSyn UTR act = Activators working through SNCA 5'UTR binding (MLPCN). alpha-synuclein 5'UTR reporter, activators screen. activity score, % (tested at 7.5 µM), hits read low. hit rate 7.1% among 300,000. AID 1814; in the data active = activity score below about -60%
Active calls of the source: *. A selection follows.

SMILES	aSyn UTR act
COc1ccc(-c2noc(-c3cccc(Cl)c3)n2)cc1OC	-184*
CN(C)C=Nc1ccc2nc3c(cc2c1)[nH]c1ccccc13	-233*
COC(=O)CSc1nc2cc(C)cc(C)c2cc1C#N	-180*
COC(=O)c1c(NC(=O)c2ccccc2)sc2c1CC(C)(C)OC2	-69*
COC(=O)c1ccc(-c2ccc(/C=N/NC(=O)CC3(C)OCCCO3)o2)cc1	-67*
Cc1ccc(-c2nn3cnnc3c3ccccc23)cc1C	64
CC1CCc2c(nc3sc4c(c3c2N)CCCC4)C1 (stereo not given)	-125*
N/C(=N\OC(=O)c1ccc2c(c1)OCO2)c1ccncc1	-102*
N#C/C(=C1/CCCCCN1)c1nc2ccccc2[nH]1	-127*
O=C(CN1CC(=O)Oc2ccccc21)OCC(=O)c1ccccc1	-100*
C=CCSc1n[nH]c(-c2ccc(OCCCC)cc2)n1	-89*
Cc1cc2oc(=O)c(CC(=O)NCCCN(C)C)c(C)c2c2occ(C(C)(C)C)c12	61
Cc1cc(C)nc(-n2nc(C)c(Sc3ccc(F)cc3)c2N)n1	-182*
COc1ccc(Nc2nc(C)cc(C)n2)cc1Cl	-114*
CCN1C(=O)N/C(=C/c2cc(C)n(Cc3ccccc3)c2C)C1=O	-63*
COC(=O)N/N=C/c1ccc(Oc2ccccc2)cc1	-69*
CCOC(=O)Cc1csc(NC(=O)c2c(O)c3ccccc3n(CC(C)C)c2=O)n1	75
CC1CCN(CCCNC(=O)c2ccc3c(=O)n(CCc4ccccc4)c(=O)[nH]c3c2)CC1	-74*
Cc1cc(NC(=O)c2ccccc2)sc1C	-142*
O=[N+]([O-])c1ccc(-c2ncc(-c3ccc(Br)cc3)o2)cc1	-195*
CC(C)NC(=O)c1ccc2c3n(nc2c1)-c1ccccc1CO3	52
COc1ccc2nc(SCC(=O)Nc3cc(C)on3)c(C#N)cc2c1	-103*
COc1ccc(C(=O)/C(=C\c2ccco2)N2C=CC=CC2=C(C#N)C#N)cc1	77
C/C(=N\NC(=O)c1ccccc1C)c1ccc(NC(=O)c2cccs2)cc1	-148*
Cc1cccc(-c2nnc(SCC(=O)N3CCCC3)o2)c1	-83*
SMILES	aSyn UTR act
Cc1nc2c(sc3nc4c(cc32)COC(C)(C)C4)c(=O)n1Cc1ccccc1	-109*
O=C(Nc1ncc(Cc2cccc(Cl)c2)s1)C1CCCO1 (stereo not given)	-161*
CCN1CCN(c2nc(Nc3cccc(OC)c3)nc(N)c2[N+](=O)[O-])CC1	-86*
Cc1ccc(-c2noc(-c3ccoc3C)n2)cc1	-186*
Cc1ccccc1-c1nnc(SCC(=O)N2CCCC2)o1	-135*
O=Nc1c2nc3ccccc3n(O)c-2c2ccccc12	-129*
CC(=O)c1sc(NC(=O)c2ccccc2C)nc1C	-88*
CC1=NN(C(N)=S)C(=O)C1N=Nc1ccc(C)c(Br)c1 (stereo not given)	-128*
CCCC/C(=N\NC(=O)c1ccc(Br)o1)c1ccccc1	-69*
CNc1ccc(/C=C(\C#N)c2ccccn2)cc1[N+](=O)[O-]	-157*
O=S(=O)(NCC1(N2CCOCC2)CCCCC1)c1ccccc1Cl	-91*
Cn1c(/C=C/c2ccc(Cl)cc2)nc2ccccc2c1=O	-181*
Fc1ccc(-c2csc(N3CCC(c4ccccc4)C3)n2)cc1 (stereo not given)	-199*
CC1c2cc3c(cc2CCN1C(=O)c1cccc(F)c1)OCCCO3 (stereo not given)	-69*
Nc1ccc(C(=O)OCc2nc3c(ccc4ccccc43)[nH]2)cc1	-116*
CN(C)C(CNC(=O)c1ccc(C2SCCS2)cc1)c1ccccc1 (stereo not given)	-100*
COC(=O)N1CCc2c(sc(NC(=O)C3=COCCO3)c2C#N)C1	-126*
Cc1ccc(-c2cc(-c3cccc(F)c3)n[nH]2)c(O)c1	-154*
N/C(=N\OC(=O)c1cc(Cl)ccc1Cl)c1ccncc1	-229*
CCCC(=O)Nc1ccc2c(c1)Cc1ccccc1-2	-138*
O=c1oc2cc(OCc3ccc([N+](=O)[O-])cc3)ccc2c2c1CCCC2	-65*
Cc1ccccc1Nc1nn2c(=O)c3ccccc3nc2s1	-155*
Nc1nc(N)c2cc(Sc3ccc4ccccc4c3)ccc2n1	96
CCN1CCN(C(=O)c2cc3ccc(OC)cc3[nH]2)CC1	-135*
Cc1ccsc1/C=N/Nc1ccc(C(=O)O)cc1	64
SMILES	aSyn UTR act
O=C(/C=C/Nc1ccc(F)cc1)c1ccco1	-144*
CC1SCC(=NOCc2ccccc2)CS1 (stereo not given)	-89*
Cc1ccc(/C=N/Nc2ccc(C(=O)O)cc2)s1	76
CCn1cnc2cc(NC(=O)c3ccc(C)cc3)ccc21	-106*
CC(=O)N=C1SC2CS(=O)(=O)CC2N1c1ccc(-c2nc3ccc(C)cc3s2)cc1 (stereo not given)	-164*
O=C(Nc1cccc(C(F)(F)F)c1)c1cnc2n(c1=O)CCS2	-108*
CNC(=O)c1cc(C(=O)c2ccc(Cl)cc2)c[nH]1	-64*
COc1ccc(-c2cc3ccc(OCC(N)=O)cc3oc2=O)cc1OC	-65*
Cc1ccc(-c2noc(CCCc3ccccc3)n2)cc1	-77*
Cc1ccc2[nH]c(-c3cccc(N)c3)cc2c1	-209*
COC(=O)c1ccc(NC(=O)Cn2nnc3ccccc32)cc1	-174*
COc1cc(C=O)ccc1OCCSc1ccc(Cl)cc1	-87*
O=C(/C=C/c1ccccc1Cl)Nn1cnc2ccccc2c1=O	-137*
CCS(=O)(=O)NCCc1csc(-c2ccccc2)n1	-63*
Cc1ccc(NC(=O)c2ccc([N+](=O)[O-])cc2Cl)nc1	-119*
Cc1ccc(NC(=O)Nc2ccc3c(c2)C(=O)OC3)cc1Cl	-83*
CN(C)/C=N/C(=S)Nc1ccc(Cl)cc1Cl	-107*
Cc1ccccc1/C=N/Nc1nc2ccccc2[nH]1	-115*
CCCCCCN1Cc2ccccc2C1	-117*
Cc1ccc(C=Nc2ccccc2C(=O)Nc2ccccc2)cc1	-77*
COc1ccc(CNC(=O)c2c(C)oc3c2C(=O)c2ccccc2C3=O)cc1	103
Clc1ccc(CSc2nncn2-c2ccc3c(c2)OCCO3)cc1	66
Cc1cccc2sc(N(CCCN(C)C)C(=O)CCc3ccccc3)nc12	62
CCc1nnc(NC(=O)CSc2nc(-c3ccc(OC)cc3)ns2)s1	-84*
COc1ccc(NC(=O)/C=C/c2ccccc2)c([N+](=O)[O-])c1	-176*
SMILES	aSyn UTR act
CCC(=O)Nc1ccc2oc(-c3ccccc3Br)nc2c1	-186*
C=CCNC(=O)c1ccc(OC2CCN(S(=O)(=O)N(C)C)CC2)cc1	-162*
O=c1c2cc(-c3ccccc3)sc2nc2n1N=C(c1ccccc1)CS2	-142*
O=C(N/N=C/c1cc2c(cc1Br)OCO2)c1cc2ccccc2o1	-66*
O=c1oc2ccccc2cc1NCc1ccccc1O	-176*
Cc1cccc(NCc2ccc(O)c3ncccc23)c1C	56
Cc1ccc(C(=O)/C=C2/NC(=O)CS2)cc1	-103*
Fc1cccc2sc(Nc3nc4cc5c(cc4s3)OCCO5)nc12	-78*
Cc1cc(NC(=O)CSc2nc3ccccc3cc2C#N)no1	-158*
Cc1sc2ncnc(N/N=C/c3cccc(O)c3)c2c1C	-75*
O=C(CSc1nc2ccccc2o1)N/N=C/c1ccco1	-82*
Cn1c(-c2cc3ccc(OC(=O)C(C)(C)C)cc3oc2=O)nc2ccccc21	-117*
Cc1ccccc1-n1c(C)nnc1SCc1nc2ccccc2s1	-250*
O=C(O)c1ccc(N/N=C/c2ccnc3ccccc23)cc1	-119*
CC(=O)Nc1ccc(N=Nc2ccc(O)cc2)cc1	-87*
CC1(C)CC(=O)c2cnc(N3CCc4ccccc43)nc2C1	-118*
CCN1/C(=C/C=C/C=C/c2sc3ccccc3[n+]2CC)Sc2ccccc21	126
